Reference: PubChem BioAssay
The source made the active and inactive calls.

Assays:
[1] = binders of probe aFSTL3 on microarray, primary screen, stem cell growth factor project, biochemical, small-molecule microarray, fluorescence 635/667 (AID 1064); conditions: higher = more signal;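 further: measures binding of the biotinylated anti-FSTL3 antibody to printed compounds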
[2] = binders from COS7 lysate, DM2A8 probe, primary screen, torsin A project, cell lysate, small-molecule microarray, fluorescence 635/667 (AID 1065); conditions: higher = more signal, COS7 lysate expressing mutant human TOR1A
[3] = binders of probe aFGF2 on microarray, primary screen, stem cell growth factor project, biochemical, small-molecule microarray, fluorescence 635/667 (AID 1067); conditions: higher = more signal;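 further: measures binding of biotinylated aFGF2 protein to printed compounds on slides; z-score merges feature fluorescence and signal-to-noise across triplicate slides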
[4] = binders of probe aFGF10 on microarray, primary screen, stem cell growth factor project, biochemical, small-molecule microarray, fluorescence 635/667 (AID 1071); conditions: higher = more signal;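 further: score merges 667 nm spot intensity and signal to noise from triplicate slides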
[5] = target: Neurogenic locus notch homolog protein 2 (Homo sapiens) (UniProt Q04721); test: Notch2 binders on small-molecule microarrays, primary screen, biochemical, small-molecule microarray, 635 nm fluorescence, stem cell growth factors (AID 1073); conditions: Notch2 binding, higher = more signal
[6] = target: Pro-neuregulin-1, membrane-bound isoform (Homo sapiens) (UniProt Q02297); test: NRG1 binders on small-molecule microarrays, primary screen, psychiatric disease protein project, biochemical, small-molecule microarray, fluorescence 635/667 (AID 1075); conditions: NRG1 binding, 635 nm fluorescence, higher = more signal;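 further: score combines 667 nm spot fluorescence with signal to noise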
Pro-neuregulin-1, membrane-bound isoform (Homo sapiens), sequence (Q02297 whole entry, looked up, the tested form may be a part, canonical isoform): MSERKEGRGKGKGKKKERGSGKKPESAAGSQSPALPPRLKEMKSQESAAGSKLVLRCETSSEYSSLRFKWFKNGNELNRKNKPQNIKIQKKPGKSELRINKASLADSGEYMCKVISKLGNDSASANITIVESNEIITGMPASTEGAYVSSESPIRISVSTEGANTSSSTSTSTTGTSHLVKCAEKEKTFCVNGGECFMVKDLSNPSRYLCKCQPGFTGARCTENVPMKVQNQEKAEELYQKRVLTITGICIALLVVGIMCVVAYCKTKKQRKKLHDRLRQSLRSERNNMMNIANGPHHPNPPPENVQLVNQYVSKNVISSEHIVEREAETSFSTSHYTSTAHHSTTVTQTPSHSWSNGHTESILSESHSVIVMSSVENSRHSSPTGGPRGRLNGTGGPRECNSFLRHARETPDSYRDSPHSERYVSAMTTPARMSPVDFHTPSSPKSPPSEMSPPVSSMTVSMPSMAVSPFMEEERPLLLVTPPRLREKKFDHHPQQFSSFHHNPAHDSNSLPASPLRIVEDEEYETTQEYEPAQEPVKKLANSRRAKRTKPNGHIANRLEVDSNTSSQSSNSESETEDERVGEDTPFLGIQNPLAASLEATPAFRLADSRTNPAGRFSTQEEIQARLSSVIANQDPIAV

[7] = system: Neuregulin-1 EGF-like domain; test: binders of neuregulin-1 EGF-like domain, primary screen, biochemical, small-molecule microarray, 635 nm fluorescence (AID 1081); conditions: small-molecule microarray binding, higher = more signal;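 further: binding of the protein to compounds printed on small-molecule microarray slides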
[8] = FRG1 promoter luciferase signal modulators, primary screen, FRG1 inhibition for FSHD, cell-based, C2C12 myotubes, firefly/Renilla luciferase, luminescence (AID 1084); conditions: higher = more signal, called active from +8 up or from −8 down
[9] = binders of probe aFST on microarray, primary screen, stem cell growth factor project, biochemical, small-molecule microarray, fluorescence 635/667 (AID 1086); conditions: higher = more signal;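 further: score merges 667 nm fluorescence with signal-to-noise of each printed compound spot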
[10] = binders of probe aHhip on microarray, primary screen, stem cell growth factor project, biochemical, small-molecule microarray, fluorescence 635/667 (AID 1087); conditions: higher = more signal;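 further: score merges spot fluorescence at 667nm with spot signal to noise ratio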
[11] = system: PRMT1 (protein arginine N-methyltransferase 1); test: PRMT1 binders on small-molecule microarrays, primary screen, biochemical, small-molecule microarray, 635 nm fluorescence (AID 1088); conditions: small-molecule microarray binding, higher = more signal;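 further: binding of Prmt1 protein to compounds spotted on small-molecule microarray slides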
[12] = yeast growth modulation, basal conditions, primary screen, YJM789 clinical isolate, OD600, 24 h (AID 1089);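 further: growth of clinical yeast isolate S. cerevisiae YJM 789 seeded 1000 cells per well; test concentration not given here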; conditions: S. cerevisiae YJM789 growth, higher = more signal, called active from +8 up or from −8 down
[13] = fission yeast growth modulation, primary screen, strain 972, OD600, 24 h, no modulator (AID 1090);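 further: basal condition with compound alone and no growth modifier present; test concentration not given here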; conditions: S. pombe 972 growth, higher = more signal, called active from +8 up or from −8 down
[14] = S. cerevisiae growth modulation with rapamycin, primary screen, strain BY4716, OD600, 96 h (AID 1091); conditions: higher = more signal, called active from +8 up or from −8 down; further: test concentration not given here
[15] = target: Torsin-1A-interacting protein 2 (Homo sapiens) (UniProt Q8NFQ8); test: LULL1 binders on small-molecule microarray, primary screen, cell lysate, human LULL1 lysate, 635/667 nm fluorescence (AID 1092); conditions: hLULL1 lysate binding, 635 nm fluorescence, higher = more signal;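 further: probe is lysate of COS7 cells overexpressing human LULL1; score merges per-feature 667 nm fluorescence with signal-to-noise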
Torsin-1A-interacting protein 2 (Homo sapiens), sequence (Q8NFQ8 whole entry, looked up): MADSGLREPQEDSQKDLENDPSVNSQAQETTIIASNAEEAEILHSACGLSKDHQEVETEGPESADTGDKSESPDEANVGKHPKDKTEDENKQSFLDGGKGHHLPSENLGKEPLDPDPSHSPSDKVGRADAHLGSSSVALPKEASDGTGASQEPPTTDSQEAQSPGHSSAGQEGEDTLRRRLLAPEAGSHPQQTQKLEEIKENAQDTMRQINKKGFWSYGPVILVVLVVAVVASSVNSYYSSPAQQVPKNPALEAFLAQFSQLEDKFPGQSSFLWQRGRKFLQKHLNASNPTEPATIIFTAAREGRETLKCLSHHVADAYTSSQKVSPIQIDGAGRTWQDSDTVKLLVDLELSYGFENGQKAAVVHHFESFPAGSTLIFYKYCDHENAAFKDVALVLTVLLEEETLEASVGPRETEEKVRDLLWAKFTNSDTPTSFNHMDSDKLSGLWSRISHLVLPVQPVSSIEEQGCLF

[16] = E. coli growth modulation, two-sided OD650, primary screen, E. coli filamentation project, strain DRC41, 24 h (AID 1093); conditions: OD650, 24 h, higher = more signal, called active from +8 up or from −8 down;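 further: MC1000 strain lacking acrAB efflux and sulA so SOS filamentation is blocked; test concentration not given here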
[17] = small-molecule microarray binders of probe aLefty2, primary screen, biochemical, biotinylated probe, 635/667 nm fluorescence (AID 1094); conditions: higher = more signal;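 further: score merges spot fluorescence near 667 nm with spot signal-to-noise ratio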
[18] = system: Noggin (protein binding on small-molecule microarray); test: Noggin binders on small-molecule microarray, primary screen, biochemical, 635/667 nm fluorescence (AID 1095); conditions: 635 nm fluorescence, higher = more signal;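 further: score merges 667 nm feature fluorescence with signal to noise over triplicate slides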
[19] = target: Neurogenic locus notch homolog protein 3 (Homo sapiens) (UniProt Q9UM47); test: NOTCH3 binders on small-molecule microarray, primary screen, biochemical, 635/667 nm fluorescence (AID 1096); conditions: NOTCH3 binding, 635 nm fluorescence, higher = more signal
Neurogenic locus notch homolog protein 3 (Homo sapiens), sequence (Q9UM47 whole entry, looked up): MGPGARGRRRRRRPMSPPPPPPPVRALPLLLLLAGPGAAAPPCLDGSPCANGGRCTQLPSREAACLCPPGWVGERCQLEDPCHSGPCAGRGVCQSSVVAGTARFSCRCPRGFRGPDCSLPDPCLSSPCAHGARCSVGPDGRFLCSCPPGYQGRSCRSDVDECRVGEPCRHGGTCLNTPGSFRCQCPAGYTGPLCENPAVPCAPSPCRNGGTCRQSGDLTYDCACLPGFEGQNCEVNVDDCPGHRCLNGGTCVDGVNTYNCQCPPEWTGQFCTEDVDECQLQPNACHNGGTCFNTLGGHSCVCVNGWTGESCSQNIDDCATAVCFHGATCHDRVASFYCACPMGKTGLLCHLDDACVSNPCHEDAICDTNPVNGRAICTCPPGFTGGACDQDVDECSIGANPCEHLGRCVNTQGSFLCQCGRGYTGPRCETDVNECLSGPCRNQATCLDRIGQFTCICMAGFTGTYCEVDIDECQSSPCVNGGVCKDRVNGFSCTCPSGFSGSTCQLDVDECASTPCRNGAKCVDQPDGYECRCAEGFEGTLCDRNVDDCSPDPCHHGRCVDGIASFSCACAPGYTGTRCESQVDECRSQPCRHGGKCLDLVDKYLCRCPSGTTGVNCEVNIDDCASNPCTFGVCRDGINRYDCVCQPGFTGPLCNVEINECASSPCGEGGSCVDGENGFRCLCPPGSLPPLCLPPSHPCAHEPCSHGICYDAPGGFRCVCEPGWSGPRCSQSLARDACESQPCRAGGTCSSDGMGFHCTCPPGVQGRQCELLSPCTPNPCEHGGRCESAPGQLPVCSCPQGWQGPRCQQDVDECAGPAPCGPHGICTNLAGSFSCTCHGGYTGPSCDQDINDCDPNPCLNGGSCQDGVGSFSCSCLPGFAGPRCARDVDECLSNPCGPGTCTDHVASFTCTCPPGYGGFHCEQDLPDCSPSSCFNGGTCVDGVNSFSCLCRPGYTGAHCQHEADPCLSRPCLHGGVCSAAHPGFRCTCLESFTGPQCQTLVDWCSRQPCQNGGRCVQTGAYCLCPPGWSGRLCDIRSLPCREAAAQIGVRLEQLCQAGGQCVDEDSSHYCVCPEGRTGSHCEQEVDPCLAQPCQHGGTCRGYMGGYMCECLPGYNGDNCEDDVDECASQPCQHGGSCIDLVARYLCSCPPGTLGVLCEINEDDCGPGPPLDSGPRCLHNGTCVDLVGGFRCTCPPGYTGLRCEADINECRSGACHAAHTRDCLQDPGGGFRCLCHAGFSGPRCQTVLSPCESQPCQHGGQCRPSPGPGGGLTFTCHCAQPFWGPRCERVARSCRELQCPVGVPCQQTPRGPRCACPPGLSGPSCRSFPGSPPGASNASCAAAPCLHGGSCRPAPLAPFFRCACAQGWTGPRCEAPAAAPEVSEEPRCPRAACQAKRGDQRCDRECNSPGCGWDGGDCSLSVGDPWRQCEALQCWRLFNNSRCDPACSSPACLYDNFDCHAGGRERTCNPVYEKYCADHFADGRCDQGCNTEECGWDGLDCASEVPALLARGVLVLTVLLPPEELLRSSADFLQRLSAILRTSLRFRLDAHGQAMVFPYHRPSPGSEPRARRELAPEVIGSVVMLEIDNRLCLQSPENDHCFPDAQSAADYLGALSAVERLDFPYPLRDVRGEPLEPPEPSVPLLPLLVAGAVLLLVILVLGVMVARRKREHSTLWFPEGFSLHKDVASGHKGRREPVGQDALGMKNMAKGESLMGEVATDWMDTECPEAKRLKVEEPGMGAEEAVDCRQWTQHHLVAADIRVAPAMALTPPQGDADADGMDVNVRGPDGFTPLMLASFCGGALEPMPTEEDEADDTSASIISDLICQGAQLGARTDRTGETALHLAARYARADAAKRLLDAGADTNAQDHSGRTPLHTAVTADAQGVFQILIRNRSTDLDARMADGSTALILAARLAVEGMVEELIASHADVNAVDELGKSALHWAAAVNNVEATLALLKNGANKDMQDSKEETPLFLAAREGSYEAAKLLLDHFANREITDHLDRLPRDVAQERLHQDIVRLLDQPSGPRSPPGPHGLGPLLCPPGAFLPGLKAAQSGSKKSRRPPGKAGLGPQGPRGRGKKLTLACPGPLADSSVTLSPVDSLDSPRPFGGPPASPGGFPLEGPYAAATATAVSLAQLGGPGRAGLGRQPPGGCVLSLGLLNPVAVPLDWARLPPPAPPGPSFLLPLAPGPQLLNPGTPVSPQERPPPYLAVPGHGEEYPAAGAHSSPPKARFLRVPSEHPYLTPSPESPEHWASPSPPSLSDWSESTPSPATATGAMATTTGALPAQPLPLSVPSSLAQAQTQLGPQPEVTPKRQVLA

[20] = small-molecule microarray binders of probe aEGFR, primary screen, biochemical, biotinylated probe, 635/667 nm fluorescence (AID 1097); conditions: higher = more signal;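 further: probe is a biotinylated anti-EGFR antibody binding compounds printed on slides; score combines fluorescence near 667 nm and signal to noise of each spot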

O=C1NC(=O)C2C1C=CC(C(O)c1c(F)cccc1Cl)N2Nc1ccccn1 (stereo not given)
composite z-score [1]: 0.154
composite z-score [2]: 0.238
composite z-score [3]: 0.0182
composite z-score [4]: 0.474
composite z-score [5]: 0.55
composite z-score [6]: 1.53
composite z-score [7]: 0.633
z-score [8]: 0.569 (inactive)
composite z-score [9]: -0.014
composite z-score [10]: 0.0576
composite z-score [11]: 0.409
z-score [12]: 0.107 (inactive)
z-score [13]: 0.983 (inactive)
z-score [14]: 0.0515 (inactive)
composite z-score [15]: -0.191
z-score [16]: -0.764 (inactive)
composite z-score [17]: 0.21
composite z-score [18]: 0.148
composite z-score [19]: 0.01
composite z-score [20]: 0.213

C[C@H]1C2=C3C(CC[C@H]4C(OCc5ccc(F)cc5C(F)(F)F)OC[C@](C)([C@@H]34)N(C(=O)OC(C)(C)C)C2)C2COC(=O)OCC21 (stereo not given in full)
composite z-score [1]: 0.42
composite z-score [2]: -0.119
composite z-score [3]: -0.0325
composite z-score [4]: 0.226
composite z-score [5]: 1.43
composite z-score [6]: 1.71
composite z-score [7]: 1.03
z-score [8]: 2.53 (inactive)
composite z-score [9]: 1.61
composite z-score [10]: 0.44
composite z-score [11]: 0.63
z-score [12]: -0.271 (inactive)
z-score [13]: -1.22 (inactive)
z-score [14]: 0.258 (inactive)
composite z-score [15]: 3.52
z-score [16]: -1.4 (inactive)
composite z-score [17]: 0.453
composite z-score [18]: -0.618
composite z-score [19]: 1.07
composite z-score [20]: -0.019

CC(C)CNC(=O)[C@@]1(c2ccc([N+](=O)[O-])cc2)CC(=O)N(C2CCCCC2)[C@@H]1c1ccc(CO)cc1I
composite z-score [1]: 0.0706
composite z-score [2]: 0.148
composite z-score [3]: -0.0728
composite z-score [4]: -0.186
composite z-score [5]: 0.421
composite z-score [6]: 1.14
composite z-score [7]: 0.734
z-score [8]: -0.35 (inactive)
composite z-score [9]: -0.126
composite z-score [10]: -0.335
composite z-score [11]: 0.935
z-score [12]: -0.579 (inactive)
z-score [13]: 0.279 (inactive)
z-score [14]: -0.143 (inactive)
composite z-score [15]: 1.98
z-score [16]: -0.602 (inactive)
composite z-score [17]: -0.0512
composite z-score [18]: 0.193
composite z-score [19]: 0.636
composite z-score [20]: -0.096

O=C(N1CCCCC1)[C@@]1(Cc2ccccc2)COC(c2ccc(OCCCO)cc2)=N1
composite z-score [1]: 0.771
composite z-score [2]: 0.81
composite z-score [3]: 0.0661
composite z-score [4]: 1.1
composite z-score [5]: 1.33
composite z-score [6]: 1.91
composite z-score [7]: 1.25
z-score [8]: -2.97 (inactive)
composite z-score [9]: 0.53
composite z-score [10]: 0.347
composite z-score [11]: 1.31
z-score [12]: -0.22 (inactive)
z-score [13]: -5.35 (inactive)
z-score [14]: 1.58 (inactive)
composite z-score [15]: 3.21
z-score [16]: 1.06 (inactive)
composite z-score [17]: 0.511
composite z-score [18]: -0.315
composite z-score [19]: 0.622
composite z-score [20]: 0.548

C=CCOC(=O)[C@@H]1[C@H]2C(=O)O[C@H](c3ccccc3)[C@H](c3ccccc3)N2[C@H](c2ccc(OCCOC(=O)[C@H]3C[C@H]4C(=O)N[C@@H](CCCC[N+](C)(C)C)C(=O)N4[C@H]3c3ccc(O)cc3)cc2)[C@@]12C(=O)Nc1ccc(I)cc12
composite z-score [1]: -0.42
composite z-score [2]: 1.1
composite z-score [3]: -0.0569
composite z-score [4]: 0.528
composite z-score [5]: 1.18
composite z-score [6]: 1.31
composite z-score [7]: 1.37
z-score [8]: 0.369 (inactive)
composite z-score [9]: 0.208
composite z-score [10]: -0.138
composite z-score [11]: 1.53
z-score [12]: 1.86 (inactive)
z-score [13]: 1.49 (inactive)
z-score [14]: 4.28 (inactive)
composite z-score [15]: 2.64
z-score [16]: -0.0021 (inactive)
composite z-score [17]: -0.126
composite z-score [18]: 1.94
composite z-score [19]: 1.05
composite z-score [20]: -0.027
